From PubChem BioAssay
Active and inactive are the calls of the source.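 The calls were made as follows: active = normalized viability below 100% at a tested concentration; inactive = the rest.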

Assay: ovarian cancer cell viability with rucaparib, profiling panel, oncology-focused library, rucaparib conditional (AID 1508598)
Conditions: patient-derived ovarian cancer cells, CellTiter-Glo viability, 144 h; at 0.0781 µM; OCI-C5x cells; without rucaparib; stronger effect = lower value

| Compound | viability |
| --- | --- |
| O=c1[nH]c(=O)n([C@@H]2C[C@H](O)[C@@H](CO)O2)cc1F | 120% (inactive) |
| COc1cccc2c1C(=O)c1c(O)c3c(c(O)c1C2=O)C[C@@](O)(C(C)=O)C[C@H]3O[C@H]1C[C@H](N)[C@H](O)[C@H](C)O1 | 105% (inactive) |
| C[C@]12CC[C@H]3c4ccc(O)cc4CC[C@H]3[C@@H]1CC[C@H]2O | 119% (inactive) |
| CC1=C(/C=C/C(C)=C\C=C\C(C)=C/C(=O)O)C(C)(C)CCC1 | 109% (inactive) |
| CC(C)CC(CC(=O)NO)C(=O)N[C@@H](Cc1ccc2ccccc2c1)C(=O)N[C@@H](C)C(=O)NCCN (stereo partly specified) | 102% (inactive) |
| COc1cccc2c1C(=O)c1c(O)c3c(c(O)c1C2=O)C[C@@](O)(C(=O)CO)C[C@H]3O[C@H]1C[C@H](N)[C@@H](O)[C@H](C)O1 | 83.9% (active) |
| COc1ccc(C2=N[C@H](c3ccc(Cl)cc3)[C@@H](c3ccc(Cl)cc3)N2C(=O)N2CCNC(=O)C2)c(OC(C)C)c1 | 111% (inactive) |
| CO[C@H]1C[C@H]2CC[C@@H](C)[C@@](O)(O2)C(=O)C(=O)N2CCCC[C@H]2C(=O)O[C@H]([C@H](C)C[C@@H]2CC[C@H](OC(=O)C(C)(CO)CO)[C@H](OC)C2)CC(=O)[C@H](C)/C=C(\C)[C@@H](O)[C@@H](OC)C(=O)[C@H](C)C[C@H](C)/C=C/C=C/C=C/1C | 84.7% (active) |
| O=C(O)c1cc(I)ccc1NC(=O)[C@H](Cc1ccccc1)NCc1ccccc1 | 116% (inactive) |
| Nc1ncn([C@@H]2O[C@H](CO)[C@@H](O)[C@@H]2O)c(=O)n1 | 119% (inactive) |
| CO[C@H]1C[C@@H]2CC[C@@H](C)[C@@](O)(O2)C(=O)C(=O)N2CCCC[C@H]2C(=O)O[C@H]([C@H](C)C[C@@H]2CC[C@@H](O)[C@H](OC)C2)CC(=O)[C@H](C)/C=C(\C)[C@@H](O)[C@H](OC)C(=O)[C@H](C)C[C@H](C)/C=C/C=C/C=C/1C | 89.7% (active) |
| CC(=O)OCC(=O)[C@]1(O)[C@H](C)C[C@H]2[C@@H]3CCC4=CC(=O)C=C[C@]4(C)[C@]3(F)[C@H](O)C[C@@]21C | 112% (inactive) |
| CC[C@]1(O)C[C@@H]2CN(CCc3c([nH]c4ccccc34)[C@@](C(=O)OC)(c3cc4c(cc3OC)N(C=O)[C@H]3[C@@](O)(C(=O)OC)[C@H](OC(C)=O)[C@]5(CC)C=CCN6CC[C@@]43[C@@H]65)C2)C1 | 24% (active) |
| C[C@@]12CC[C@H]3c4ccc(O)cc4C[C@@H](CCCCCCCCCS(=O)CCCC(F)(F)C(F)(F)F)[C@H]3[C@@H]1CC[C@@H]2O (stereo partly specified) | 112% (inactive) |
| CC(=O)O[C@@]1(C(C)=O)CC[C@H]2[C@@H]3C[C@H](C)C4=CC(=O)CC[C@]4(C)[C@@H]3CC[C@@]21C | 114% (inactive) |
| CC(=O)O[C@]12CO[C@@H]1C[C@H](O)[C@]1(C)C(=O)[C@H](O)C3=C(C)[C@H](OC(=O)[C@H](O)[C@@H](NC(=O)OC(C)(C)C)c4ccccc4)C[C@](O)([C@H](OC(=O)c4ccccc4)C21)C3(C)C (stereo partly specified) | 33.7% (active) |
| CCC1=CC2CN(C1)Cc1c([nH]c3ccccc13)[C@@](C(=O)OC)(c1cc3c(cc1OC)N(C)[C@H]1[C@@](O)(C(=O)OC)[C@H](OC(C)=O)[C@]4(CC)C=CCN5CC[C@@]31[C@H]54)C2 (stereo partly specified) | 22.9% (active) |
| CC(=O)O[C@H]1C(=O)[C@@]2(C)C([C@H](OC(=O)c3ccccc3)[C@]3(O)C[C@H](OC(=O)[C@H](O)[C@@H](NC(=O)c4ccccc4)c4ccccc4)C(C)=C1C3(C)C)[C@]1(OC(C)=O)CO[C@@H]1C[C@H]2O (stereo partly specified) | 30.2% (active) |

Same assay, conditions: patient-derived ovarian cancer cells, CellTiter-Glo viability, 144 h; at 0.0781 µM; OCI-P5x cells; with rucaparib 20 µM; stronger effect = lower value; 100% = cells with rucaparib alone

| Compound | viability |
| --- | --- |
| O=c1[nH]c(=O)n([C@@H]2C[C@H](O)[C@@H](CO)O2)cc1F | 104% (inactive) |
| COc1cccc2c1C(=O)c1c(O)c3c(c(O)c1C2=O)C[C@@](O)(C(C)=O)C[C@H]3O[C@H]1C[C@H](N)[C@H](O)[C@H](C)O1 | 74.4% (active) |
| C[C@]12CC[C@H]3c4ccc(O)cc4CC[C@H]3[C@@H]1CC[C@H]2O | 108% (inactive) |
| CC1=C(/C=C/C(C)=C\C=C\C(C)=C/C(=O)O)C(C)(C)CCC1 | 96.7% (active) |
| CC(C)CC(CC(=O)NO)C(=O)N[C@@H](Cc1ccc2ccccc2c1)C(=O)N[C@@H](C)C(=O)NCCN (stereo partly specified) | 90% (active) |
| COc1cccc2c1C(=O)c1c(O)c3c(c(O)c1C2=O)C[C@@](O)(C(=O)CO)C[C@H]3O[C@H]1C[C@H](N)[C@@H](O)[C@H](C)O1 | 54% (active) |
| COc1ccc(C2=N[C@H](c3ccc(Cl)cc3)[C@@H](c3ccc(Cl)cc3)N2C(=O)N2CCNC(=O)C2)c(OC(C)C)c1 | 86.1% (active) |
| CO[C@H]1C[C@H]2CC[C@@H](C)[C@@](O)(O2)C(=O)C(=O)N2CCCC[C@H]2C(=O)O[C@H]([C@H](C)C[C@@H]2CC[C@H](OC(=O)C(C)(CO)CO)[C@H](OC)C2)CC(=O)[C@H](C)/C=C(\C)[C@@H](O)[C@@H](OC)C(=O)[C@H](C)C[C@H](C)/C=C/C=C/C=C/1C | 70.8% (active) |
| O=C(O)c1cc(I)ccc1NC(=O)[C@H](Cc1ccccc1)NCc1ccccc1 | 97.8% (active) |
| Nc1ncn([C@@H]2O[C@H](CO)[C@@H](O)[C@@H]2O)c(=O)n1 | 110% (inactive) |
| CO[C@H]1C[C@@H]2CC[C@@H](C)[C@@](O)(O2)C(=O)C(=O)N2CCCC[C@H]2C(=O)O[C@H]([C@H](C)C[C@@H]2CC[C@@H](O)[C@H](OC)C2)CC(=O)[C@H](C)/C=C(\C)[C@@H](O)[C@H](OC)C(=O)[C@H](C)C[C@H](C)/C=C/C=C/C=C/1C | 92.1% (active) |
| CC(=O)OCC(=O)[C@]1(O)[C@H](C)C[C@H]2[C@@H]3CCC4=CC(=O)C=C[C@]4(C)[C@]3(F)[C@H](O)C[C@@]21C | 104% (inactive) |
| CC[C@]1(O)C[C@@H]2CN(CCc3c([nH]c4ccccc34)[C@@](C(=O)OC)(c3cc4c(cc3OC)N(C=O)[C@H]3[C@@](O)(C(=O)OC)[C@H](OC(C)=O)[C@]5(CC)C=CCN6CC[C@@]43[C@@H]65)C2)C1 | 49.3% (active) |
| C[C@@]12CC[C@H]3c4ccc(O)cc4C[C@@H](CCCCCCCCCS(=O)CCCC(F)(F)C(F)(F)F)[C@H]3[C@@H]1CC[C@@H]2O (stereo partly specified) | 119% (inactive) |
| CC(=O)O[C@@]1(C(C)=O)CC[C@H]2[C@@H]3C[C@H](C)C4=CC(=O)CC[C@]4(C)[C@@H]3CC[C@@]21C | 94% (active) |
| CC(=O)O[C@]12CO[C@@H]1C[C@H](O)[C@]1(C)C(=O)[C@H](O)C3=C(C)[C@H](OC(=O)[C@H](O)[C@@H](NC(=O)OC(C)(C)C)c4ccccc4)C[C@](O)([C@H](OC(=O)c4ccccc4)C21)C3(C)C (stereo partly specified) | 61.2% (active) |
| CCC1=CC2CN(C1)Cc1c([nH]c3ccccc13)[C@@](C(=O)OC)(c1cc3c(cc1OC)N(C)[C@H]1[C@@](O)(C(=O)OC)[C@H](OC(C)=O)[C@]4(CC)C=CCN5CC[C@@]31[C@H]54)C2 (stereo partly specified) | 49.1% (active) |
| CC(=O)O[C@H]1C(=O)[C@@]2(C)C([C@H](OC(=O)c3ccccc3)[C@]3(O)C[C@H](OC(=O)[C@H](O)[C@@H](NC(=O)c4ccccc4)c4ccccc4)C(C)=C1C3(C)C)[C@]1(OC(C)=O)CO[C@@H]1C[C@H]2O (stereo partly specified) | 64.9% (active) |
